Bioassay records: PubChem, National Center for Advancing Translational Sciences (NCATS)
SW480 rerep: inducers of DNA re-replication in SW480 colon cancer cells | AID 624297 | Potency, µM (titrated, usually from 46.1 µM), most hits filed as activators | actives 1.8% (n = 340,000) | SW480 DNA re-replication, Hoechst DNA content imaging, 48 h; further: nearly all actives have a fitted effect of over 55% in size
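First, 250 cells per well were seeded. Next, compound or vehicle (23 nL) was pinned in, plates sat 48 hr at 37 C. Finally Hoechst was added for 40 min before fluorescence scanning.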
BCR signal inh: blocks chronic active B-cell receptor signaling; ABC-DLBCL IkBa-CBG/CBR reporter, luminescence ratio, 4 h; Potency, µM (highest dose often 46.1 µM), most hits filed as inhibitors; actives 0.05% (n = 340,000); AID 493014; active means well fitted inhibition curve with a large enough effect in the signal ratio, with a control signal flat, not every such curve was filed as active; inconclusive means small, poorly fitted or top-dose-only effect, or effect the other way, or a change in a side signal; the % refers to the signal ratio
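TMD8 ABC-DLBCL cells carrying doxycycline-inducible green luciferase fused to IkappaBalpha plus unfused red luciferase were exposed to compounds (up to 46 uM) for 4 hrs at 37C. Activity came from the overlap-corrected green/red luminescence ratio.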
Giardia kill: kills Giardia lamblia | activity change, % at 7.66 µM, hits read low | AID 540267 | actives 0.15% (n = 340,000) | Giardia lamblia trophozoite viability; in the data active means activity change below about -80%; inconclusive means between about -30% and that limit;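 further: parasites exposed to compound for two days anaerobically before the ATP read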
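Anaerobic 48 hrs incubation at 37 deg C of 100 trophozoites/well with test compounds; ATPLite 1-Step luminescence, 15-30 min RT, reports cellular ATP as viability.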
Gal4-VP16 FLuc: Gal4-VP16 reporter inhibition counter-screen; Drosophila S2 Gal4-VP16 UAS-luciferase, luminescence, 20 h; Potency, µM (highest dose often 53.6 µM), hits mostly inhibitors; actives 3.5% (n = 310,000); AID 2546;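 further: Gal4-VP16 expression switched on by copper sulfate through the metallothionein promoter; nearly all actives have a fitted effect of over 50% in size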
RORg inh: inhibitors of mouse ROR gamma transcriptional activity | P51450 | Drosophila S2 Gal4-RORgamma UAS-luciferase reporter, 20 h | Potency, µM (top dose mostly 53.6 µM), hits mostly inhibitors | actives 5.4% (n = 310,000) | AID 2551; further: nearly all actives have a fitted effect of over 60% in size
Target sequence (P51450 whole entry, looked up, the tested form may be a part): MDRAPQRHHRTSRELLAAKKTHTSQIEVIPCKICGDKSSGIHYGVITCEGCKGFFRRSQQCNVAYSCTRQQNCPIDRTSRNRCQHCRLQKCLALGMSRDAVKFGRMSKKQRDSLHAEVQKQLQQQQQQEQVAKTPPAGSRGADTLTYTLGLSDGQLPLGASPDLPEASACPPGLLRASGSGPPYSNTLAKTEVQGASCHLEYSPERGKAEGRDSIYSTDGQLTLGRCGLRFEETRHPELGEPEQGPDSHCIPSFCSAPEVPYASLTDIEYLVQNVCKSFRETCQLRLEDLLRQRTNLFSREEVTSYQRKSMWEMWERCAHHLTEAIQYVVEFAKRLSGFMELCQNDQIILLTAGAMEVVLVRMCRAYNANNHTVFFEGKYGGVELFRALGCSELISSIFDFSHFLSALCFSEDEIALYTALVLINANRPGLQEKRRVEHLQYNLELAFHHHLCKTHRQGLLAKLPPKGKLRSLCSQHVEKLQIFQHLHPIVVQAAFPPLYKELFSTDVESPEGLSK
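Drosophila S2 cells stably expressing Gal4-DBD/mouse RORγ fusion under metallothionein promoter plus UAS-luciferase; compound 1 h, then 700 uM CuSO4 induction for 20 h at ambient temperature; inhibition read as reduced luminescence.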
MCF10A rereplic: induces DNA re-replication in MCF 10a normal breast cells | MCF 10A DNA re-replication, Hoechst nuclear intensity, 48 h | Potency, µM (doses to about 46.1 µM), most hits filed as activators | actives 2.9% (n = 350,000); further: nearly all actives have a fitted effect of over 50% in size
A number is an active result; . = inactive; ? = inconclusive; / = not tested or not shown; [ ] = another dose, or the depositor's remark. An excerpt weighted towards active compounds, which were near 8.3% of everything screened. Unless noted, the call rests on the fitted dose curve; in most records, active means well fitted curve in the direction sought with a large enough effect; inconclusive means small, poorly fitted or top-dose-only effect, or another doubt; inactive means no such curve, though single readings can be large; an effect the other way counts as inactive or inconclusive.

SMILES	SW480 rerep	BCR signal inh	Giardia kill	Gal4-VP16 FLuc	RORg inh	MCF10A rereplic
O=C(CSc1cccc2cccnc12)OCC(=O)c1ccc(Br)cc1	.	.	.	.	.	?
S=C(Nc1ccc2nsnc2c1)NC1CCCCC1	.	?	.	5.01µM	2.51µM	.
CCN(Cc1ccccc1)C(=S)NC(=O)c1ccccc1Br	12µM	.	.	1.1µM	0.79µM	.
CSc1ccc(C(=O)C2CCCN(Cc3cccc4nccnc34)C2)cc1 (centres undefined)	.	.	.	.	.	.
COc1cccc(NC(=O)COC(=O)c2c3c(nc4ccccc24)CCC(C)C3)c1 (centres undefined)	?	?	.	.	.	10.3µM
COc1ccc(C2CC(c3ccc(Cl)cc3)=NN2c2ccc(S(N)(=O)=O)cc2)cc1 (centres undefined)	0.82µM	?	.	/	/	?
O=C(Nc1cccc2ccccc12)c1cc2c(cc1Br)OCO2	.	11µM	.	.	.	.
C[C@H](CO)N1C[C@H](C)[C@@H](CN(C)C(=O)Nc2ccc(C(F)(F)F)cc2)Oc2ccc(NC(=O)CCC(F)(F)F)cc2C1=O	.	.	.	/	/	.
N#C/C(=C(/O)CCl)c1nc2c(s1)CCc1ccccc1-2	?	.	.	.	.	13µM
NC(=O)C1CCN(C(=O)c2ccc3c(c2)N(Cc2cccc(Cl)c2)C(=O)c2ccccc2S3=O)CC1 (centres undefined)	/	.	/	/	/	/
CCN(CC)c1ccc(/C=N/NC(=O)c2cccc(S(=O)(=O)N3CCOCC3)c2)cc1	.	.	.	?	16µM	.
COc1ccccc1-n1c(=O)c2c3c(sc2n2c(=S)[nH]nc12)CCC3	.	.	.	.	13µM	.
Oc1cccc(/C=C/c2ccc3cccc(O)c3n2)c1	.	?	.	5µM	.	?
CCN(CC)S(=O)(=O)c1ccc2c(c1)CC(C(=O)N1CCCC1)N2C(C)=O (centres undefined)	.	.	.	.	.	.
COc1cccc(Cn2c(=O)c(-c3cc(F)cc(F)c3)nc3cnc(N4CCNCC4)nc32)c1	/	/	/	?	2.82µM	/
O=C(CCNC(=O)Cn1ccc2ccccc2c1=O)NCc1ccc(F)cc1Cl	.	.	.	.	.	.
OCCN1CCN(c2nc(-c3ccccc3)c3cc(Cl)ccc3n2)CC1	15µM	.	.	.	.	?
O=c1cc(CSc2ccc(Cl)cc2)nc(-c2ccccn2)[nH]1	.	?	.	4.5µM	4µM	?
COc1ccc(Cl)cc1NC(=S)NC(=O)c1ccc2c(c1)OCO2	.	/	.	/	/	?
Cc1ccc(SCc2nc(-c3ccncc3)no2)cc1	?	?	.	.	.	16µM
COc1ccc(C(C(=O)NC(C)(C)C)N(CCc2ccc(OC)c(OC)c2)C(=O)CCC(=O)Nc2cc(C)on2)cc1 (centres undefined)	.	.	.	.	.	.
C/C=C(\CS(=O)(=O)c1ccccc1)S(=O)(=O)c1ccccc1	?	?	.	6.3µM	3.5µM	?
O=C(CCCn1c(=O)[nH]c2ccsc2c1=O)NC1CCCCC1	.	.	.	.	.	.
COc1cccc(CS(=O)(=O)c2nnnn2C2CCCCC2)c1	/	/	/	.	.	/
COc1cc(/C=C/C(=O)c2cccs2)cc(OC)c1OC	/	/	/	?	7.9µM	/
SMILES	SW480 rerep	BCR signal inh	Giardia kill	Gal4-VP16 FLuc	RORg inh	MCF10A rereplic
Cc1cccn2c(=O)c3cc(C(N)=S)c(=N)n(CCCN4CCOCC4)c3nc12	8.2µM	.	.	.	.	?
COC(=O)[C@@H](CC(C)C)N(Cc1ccccc1)S(=O)(=O)N(Cc1ccccc1)[C@@H](CC(C)C)C(=O)OC	.	.	.	/	/	.
CC1=NN(C(=O)CCc2ccccc2)C(O)(c2ccncc2)C1 (centres undefined)	?	.	.	?	1.8µM	.
CC1CC(C)(C)NC(=S)N1CCC(=O)N1CCN(c2ccccc2)CC1 (centres undefined)	.	.	.	?	7.9µM	.
CCOC(=O)CN(c1ccccn1)S(=O)(=O)c1ccc(OC)cc1	.	.	.	.	.	.
Cc1ccc(OCC(=O)NNC(=O)CCC(=O)Nc2ccc(C)cc2C)cc1	.	.	.	.	.	.
O=c1[nH]c(CN2CCN(c3ccccc3)CC2)nc2scc(-c3ccccc3)c12	?	.	.	.	?	5.2µM
CCC1C(=O)NCCN1Cc1nc(-c2ccc(C)s2)oc1C (centres undefined)	.	?	.	.	.	.
Cc1ccc(C(=O)/C=C/c2c[nH]c3ccccc23)cc1	.	?	.	.	?	.
NC(=O)NC(=O)COC(=O)CCCSc1nc2ccccc2s1	?	?	.	8.91µM	11.2µM	.
COc1ccc(S(=O)(=O)NC2CC2)cc1Cl	.	.	.	.	.	.
Cc1c(NC(=O)/C(C#N)=C/c2ccc(-c3cc(Cl)ccc3Cl)o2)c(=O)n(-c2ccccc2)n1C	20.6µM	.	.	.	.[10 µM]	.
CC(C)c1ccc(NC(=S)NCCc2c[nH]c3ccccc23)cc1	.	.	.	?	10µM	15µM
O=C(NCc1ccccn1)c1cccc(NS(=O)(=O)c2ccc(Br)cc2)c1	.	?	?	/	/	.
O=C(Cc1ccc(Cl)cc1)N/N=C/c1c(Cl)cccc1Cl	.	.	?	.	.[10 µM]	.
O=C(CCl)Nc1ccc2c(c1)OCO2	?	?	.	.[10 µM]	17.8µM	.
NC(=O)c1ccsc1NC(=O)CCS(=O)(=O)c1ccc(F)cc1	?	?	.	/	/	.
COc1ccc(NC(=S)N(Cc2ccccn2)Cc2ccccc2Cl)cc1	.	.	.	.[10 µM]	5.6µM	.
NC(=O)N/N=C/c1ccccc1OC(=O)c1ccccc1Br	.	.	.	.[10 µM]	.	.
CCCS(=O)(=O)c1nnnn1-c1cccc(OC)c1	?	?	.	4.5µM	1.8µM	6.5µM
CCOc1ccccc1C1CC(=O)Nc2cc3c(cc21)OCO3 (centres undefined)	.	?	.	?	.	.
COc1cccc(NC(=O)C(c2ccccc2)N2CCNC(=O)C2)c1 (centres undefined)	/	?	/	.	.	/
Cc1ccc2nc(SCC(=O)NC(=O)NCc3ccco3)[nH]c2c1	.	?	.	18µM	.	.
CC(C)Cc1cc(C(=O)N(C)C2CCCN(Cc3ccccc3F)C2)n(C)n1 (centres undefined)	.	.	.	.	.	.
COc1ccc(-c2nc3ccc(NC(C)=O)cc3c(=O)n2Cc2ccccc2)cc1COc1ccc(NC(C)=O)cc1	/	/	.	/	/	/
Clc1ccccc1OCCCCN1CCCC1	.	.	.	.	.	.
Cc1ccc(NC(=O)c2cc(=O)[nH]c3ccccc23)cc1	.	.	.	.	.	.
Cc1ccc(NC(=S)N(CCN2CCOCC2)Cc2ccccc2F)cc1	.	?	.	.	?	.
Cc1ccc(C)c(SCC(=O)OC/C(O)=C(\C#N)c2nc3ccccc3[nH]2)c1	?	.	.	?	10µM	.
